We go through 49 compounds from article PMC4336329 (PLoS ONE, 2015).

The campaign covered roughly 310,000 compounds. About 14,000 (4.5%) showed an effect of 50% or more. Effects have a minus sign here. This is one part of a sample in which strong results are shown more often than they occur.
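Also: peak tail current of the secondary pulse compared with the same well before compound.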

Chain of human ether-à-go-go-related gene (hERG) potassium channel (Q12809 whole entry, looked up): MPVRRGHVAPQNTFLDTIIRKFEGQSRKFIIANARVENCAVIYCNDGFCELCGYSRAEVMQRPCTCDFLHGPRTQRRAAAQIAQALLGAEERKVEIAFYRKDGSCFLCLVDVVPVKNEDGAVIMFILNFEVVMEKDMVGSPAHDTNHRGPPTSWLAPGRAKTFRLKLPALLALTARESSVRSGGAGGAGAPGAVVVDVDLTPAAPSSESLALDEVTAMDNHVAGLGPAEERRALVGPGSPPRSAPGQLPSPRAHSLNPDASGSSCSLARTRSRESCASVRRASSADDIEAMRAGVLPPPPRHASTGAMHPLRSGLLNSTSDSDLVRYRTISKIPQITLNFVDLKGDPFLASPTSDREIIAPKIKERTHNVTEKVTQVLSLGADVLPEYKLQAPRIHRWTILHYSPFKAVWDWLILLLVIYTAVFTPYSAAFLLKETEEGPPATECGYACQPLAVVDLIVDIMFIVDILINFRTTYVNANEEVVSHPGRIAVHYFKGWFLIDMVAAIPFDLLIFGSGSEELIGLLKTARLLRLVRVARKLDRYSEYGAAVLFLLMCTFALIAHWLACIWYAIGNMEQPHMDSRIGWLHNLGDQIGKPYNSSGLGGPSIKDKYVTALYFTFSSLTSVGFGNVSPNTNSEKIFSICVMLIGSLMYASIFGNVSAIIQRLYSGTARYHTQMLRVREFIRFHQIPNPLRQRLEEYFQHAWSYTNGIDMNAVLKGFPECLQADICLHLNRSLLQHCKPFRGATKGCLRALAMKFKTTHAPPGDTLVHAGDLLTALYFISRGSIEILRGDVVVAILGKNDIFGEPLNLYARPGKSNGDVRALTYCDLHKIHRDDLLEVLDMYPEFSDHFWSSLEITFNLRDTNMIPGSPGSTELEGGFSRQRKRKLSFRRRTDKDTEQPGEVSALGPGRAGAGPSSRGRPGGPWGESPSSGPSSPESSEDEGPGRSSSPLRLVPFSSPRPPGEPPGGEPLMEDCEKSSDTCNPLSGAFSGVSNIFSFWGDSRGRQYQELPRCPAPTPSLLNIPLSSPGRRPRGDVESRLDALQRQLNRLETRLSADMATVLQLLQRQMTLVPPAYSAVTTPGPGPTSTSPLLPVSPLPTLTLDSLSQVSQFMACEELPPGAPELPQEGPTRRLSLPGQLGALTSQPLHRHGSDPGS

This assay addresses human ether-à-go-go-related gene (hERG) potassium channel (human, UniProt Q12809). As to the kind of experiment: primary screen, population patch clamp on CHO cells stably expressing hERG; higher = less effect of the substance.
Take `COc1ccc(S(=O)(=O)N2CCOCC2)cc1NC(=O)CSc1ccc(F)cc1`: the “hERG current change (%, negative = inhibition) at 10uM” value is recorded as -42.6%.

Regarding `O=C(Cn1cc2c(n1)CCCC2)Nc1ccccc1Br`, the “hERG current change (%, negative = inhibition) at 10uM” value is 1.06%.

For the compound `CCCCCn1c(CCNC(=O)CCC)nc2ccccc21`, the “hERG current change (%, negative = inhibition) at 10uM” value is recorded as -57.2%.

Regarding `CC(=O)Nc1ccc(OCC(=O)NCc2ccccc2)cc1`, the “hERG current change (%, negative = inhibition) at 10uM” value was 19%.

`COc1ccccc1OCCNC(=O)c1cc([N+](=O)[O-])cc([N+](=O)[O-])c1`: the “hERG current change (%, negative = inhibition) at 10uM” value is 12.2%.

For `O=c1c2ccccc2nc(N2CCCC2)n1-c1ccc(Cl)cc1`, the “hERG current change (%, negative = inhibition) at 10uM” value worked out at -3.18%.

Consider `Cc1ccccc1C(=O)NC(=S)Nc1ccc(S(=O)(=O)N2CCN(C)CC2)cc1`, for which the “hERG current change (%, negative = inhibition) at 10uM” value was 7.75%.

For `C=CCn1c(SCC(=O)Nc2cc(C)on2)nc2sc(CC)cc2c1=O`, the “hERG current change (%, negative = inhibition) at 10uM” value was 1.3%.

Regarding `COc1ccc(N2CCN(c3nc4ccccc4nc3NS(=O)(=O)c3ccccc3)CC2)cc1`, the “hERG current change (%, negative = inhibition) at 10uM” value is reported as 1.21%.

As to `Cc1ccccc1CN1CCC(n2nccc2NC(=O)CCCc2ccccc2)CC1`, the “hERG current change (%, negative = inhibition) at 10uM” value is on record as -49.3%.

In the case of `O=C(CSc1nnc(-c2ccccc2)c(-c2ccccc2)n1)NC1CCS(=O)(=O)C1` (stereo not shown), the “hERG current change (%, negative = inhibition) at 10uM” value is 17.3%.

For `CN1CCN(C(=O)CC2C(=O)NCCN2Cc2ccc(-c3ccccc3)cc2)CC1` (stereo not shown), the “hERG current change (%, negative = inhibition) at 10uM” value is given as 2.25%.

Take `Cc1cc(Nc2cccc([N+](=O)[O-])c2)c2ccccc2n1`: the “hERG current change (%, negative = inhibition) at 10uM” value is recorded as -76.9%.

For the compound `COc1cccc(CNC(=O)CCC2CCCN(Cc3cc(Cl)ccc3O)C2)c1` (stereo not shown), the “hERG current change (%, negative = inhibition) at 10uM” value is -60.6%.

Turning to `O=C(O)CCn1c(=S)n(CCC(=O)O)c2ccccc21`, the “hERG current change (%, negative = inhibition) at 10uM” value is listed as -1.59%.

With `COc1ccc2oc(C(=O)OCC(=O)N3C(C)CCCC3C)c(C)c2c1` (stereo not shown), the “hERG current change (%, negative = inhibition) at 10uM” value is -14.8%.

As to `Cc1ccc2oc(=O)cc(CN3CCOCC3)c2c1`, the “hERG current change (%, negative = inhibition) at 10uM” value stood at -8.53%.

In the case of `O=C(NCc1ccco1)C1CCN(C(=O)c2ccc(Cl)cc2Cl)CC1`, the “hERG current change (%, negative = inhibition) at 10uM” value was -0.217%.

As to `Cl.c1ccc(CN2CCC3(CCCc4ccccc43)CC2)cc1`, the “hERG current change (%, negative = inhibition) at 10uM” value is -69.6%.

In the case of `Cc1cc(OCC(=O)Nc2c(C)n(C)n(-c3ccccc3)c2=O)ccc1[N+](=O)[O-]`, the “hERG current change (%, negative = inhibition) at 10uM” value is listed as -23.5%.

In the case of `CCN(CC(=O)NCc1ccc(F)cc1)CC(=O)Nc1cc(S(=O)(=O)N(C)C)ccc1C`, the “hERG current change (%, negative = inhibition) at 10uM” value is on record as -75.6%.

`O=C(OCCOCCN=C1NS(=O)(=O)c2ccccc21)C1CC(=O)N(c2ccccc2)C1` (stereo not shown): the “hERG current change (%, negative = inhibition) at 10uM” value is 13.1%.

For the compound `CCCC1=NN(C(=O)Cc2ccc(OC)c(OC)c2)C(O)(C(F)(F)F)C1` (stereo not shown), the “hERG current change (%, negative = inhibition) at 10uM” value is reported as 0.733%.

On to `N=C1C(c2ccccc2)=C(O)CN1Cc1ccco1`, for which the “hERG current change (%, negative = inhibition) at 10uM” value was 6.39%.

Take `COc1ccc(CCNC(=O)c2ccc3c(c2)NC(=O)C(CSCc2cc(C)ccc2C)N3)cc1OC` (stereo not shown): the “hERG current change (%, negative = inhibition) at 10uM” value is recorded as 12.2%.

For the compound `O=C(CN1CCC(n2nnc3ccccc32)CC1)NCc1cccs1`, the “hERG current change (%, negative = inhibition) at 10uM” value was -60.2%.

In the case of `CCN(CC)CCN(C(=O)c1ccc2c(c1)OCCO2)c1nc2cc(C)cc(C)c2s1.Cl`, the “hERG current change (%, negative = inhibition) at 10uM” value is on record as -69.9%.

Take `O=C(c1cc(-c2ccncc2)nc2ccccc12)N1CCN(S(=O)(=O)/C=C/c2ccccc2)CC1`: the “hERG current change (%, negative = inhibition) at 10uM” value is on record as -66.6%.

As for `COc1cccc(CNC(=O)C2=C(C)C(=O)OC23CCC(C)CC3)c1` (stereo not shown), the “hERG current change (%, negative = inhibition) at 10uM” value was -5.65%.

As for `COc1ccc(C(=O)NC2CCCCCCC2)cc1OC`, the “hERG current change (%, negative = inhibition) at 10uM” value is on record as 1.54%.

For the compound `CCOC(=O)c1c(NC(=O)COC(=O)c2ccccn2)sc(C(=O)N(C)C)c1C`, the “hERG current change (%, negative = inhibition) at 10uM” value is on record as 4.44%.

Regarding `O=C(OCc1cccc([N+](=O)[O-])c1)c1ccc[nH]c1=O`, the “hERG current change (%, negative = inhibition) at 10uM” value is 17.2%.

As for `Cc1ccc(C)c(OCCC(=O)NCCc2ccc(S(N)(=O)=O)cc2)c1`, the “hERG current change (%, negative = inhibition) at 10uM” value worked out at 10.7%.

`COc1cccc(-c2nnc(SCC(=O)Nc3ccc4c(c3)OCCO4)n2Cc2ccco2)c1`: the “hERG current change (%, negative = inhibition) at 10uM” value is given as -15.1%.

As to `Cn1c(=O)n(C)c2cc(S(=O)(=O)O)ccc21`, the “hERG current change (%, negative = inhibition) at 10uM” value came to 4.49%.

Consider `COc1ccc(NC(=O)c2ccco2)cc1NC(=O)c1cc2ccccc2o1`, for which the “hERG current change (%, negative = inhibition) at 10uM” value is reported as 3.33%.

For `COCc1ccc(CN2CCCC(CO)(Cc3ccccc3C)C2)o1` (stereo not shown), the “hERG current change (%, negative = inhibition) at 10uM” value is reported as 2.18%.

For `CC(=O)Nc1ccc(N/C=C/C(=O)c2ccco2)cc1`, the “hERG current change (%, negative = inhibition) at 10uM” value is given as 1.94%.

Take `CC(=O)Nc1ccc(S(=O)(=O)NCCC(=O)Nc2cc(C)ccn2)cc1`: the “hERG current change (%, negative = inhibition) at 10uM” value is recorded as 7.68%.

`CC(C)(C)[C@H]1C=C(C(=O)N2CCN(Cc3ccc4c(c3)OCO4)CC2)O[C@@H](OCc2ccc(CO)cc2)C1`: the “hERG current change (%, negative = inhibition) at 10uM” value turned out to be -33.7%.

`O=C(C1CCCC1)N1CCC(CC2CC(c3cccc(Br)c3)=NO2)(C(=O)NCC2CCCCC2)CC1` (stereo not shown): the “hERG current change (%, negative = inhibition) at 10uM” value amounted to -49.9%.

As for `Cc1ccc(NC(=O)CCNC(=O)c2ccc([N+](=O)[O-])cc2)cc1C`, the “hERG current change (%, negative = inhibition) at 10uM” value is -0.694%.

With `O=C(CSc1nnc(C2CCCCC2)o1)Nc1ccccc1Cl`, the “hERG current change (%, negative = inhibition) at 10uM” value was -11.5%.

With `COc1ccccc1NC(=O)CN(Cc1ccco1)C(=O)c1ccc(-n2nc(C)cc2C)cc1`, the “hERG current change (%, negative = inhibition) at 10uM” value is on record as -51.2%.

Regarding `CCCS(=O)(=O)N1CCC(C(=O)NCCCOC)CC1`, the “hERG current change (%, negative = inhibition) at 10uM” value came out at -0.339%.

Regarding `COc1cccc(-c2nnc(SCC(=O)NCc3ccc4c(c3)OCO4)n2Cc2ccco2)c1`, the “hERG current change (%, negative = inhibition) at 10uM” value is given as -49.7%.

Turning to `Cc1ccc(CSCC(=O)N2CCOCC2)cc1`, the “hERG current change (%, negative = inhibition) at 10uM” value came to 8.89%.

Take `Cc1ccc(OCCC(=O)Nc2ccc(F)c(Cl)c2)cc1`: the “hERG current change (%, negative = inhibition) at 10uM” value is given as 5.65%.

As to `CC(Nc1nc(-c2ccccc2O)nc2ccccc12)c1ccccc1` (stereo not shown), the “hERG current change (%, negative = inhibition) at 10uM” value was 5.73%.
